# Assay results: PubChem BioAssay (NCATS)
# Results filed as inconclusive are left out. Entries that show only a call come without a potency. Active and inactive are the calls of the source. Unless noted, the call rests on the fitted dose curve; in most records, active means well fitted curve in the direction sought with a large enough effect; inconclusive means small, poorly fitted or top-dose-only effect, or another doubt; inactive means no such curve, though single readings can be large; an effect the other way counts as inactive or inconclusive.
# Legend:
# [1] = biological target: Catechol O-methyltransferase (Homo sapiens) (UniProt P21964); experiment: Confirmatory Screen for Target Class Profiling of Small Molecule Inhibitors of Methyltransferases (AID 1745852); details: MTase-Glo luminescence, SAH detection, recombinant enzyme; measured here: COMT max response; stronger effect = lower value
# [2] = biological target: Guanidinoacetate N-methyltransferase (Homo sapiens) (UniProt Q14353); experiment: as above; details: MTase-Glo luminescence, SAH detection, recombinant enzyme; activity change, negative = inhibition: at 57.3 µM (top of the series) unless noted; series mostly up to 57.3 µM
# [3] = biological target: Nicotinamide N-methyltransferase (Homo sapiens) (UniProt P40261); experiment: as above; details: MTase-Glo luminescence, SAH detection, recombinant enzyme; measured here: NNMT max response; stronger effect = lower value
# [4] = biological target: Phenylethanolamine N-methyltransferase (Homo sapiens) (UniProt P11086); experiment: as above; details: MTase-Glo luminescence, SAH detection, recombinant enzyme; measured here: PNMT max response; stronger effect = lower value
# [5] = Counterscreen for APE1 Inhibitors: Fluorescent Dye Displacement Validation Assay (AID 1707); details: fluorescent dye displacement from DNA; series mostly up to 57.1 µM
# Procedure, shortened: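 Thiazole Orange displacement from dsDNA: 250 nM ThO with 50 nM TAMRA-labelled abasic-site (tetrahydrofuran) duplex in 50 mM Tris-HCl pH7.5, 50mM NaCl, 2 mM MgCl2, 0.01% Tween-20. Loss of endpoint fluorescence (ex 480 nm, em 540 nm) flags DNA binders.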
# [6] = qHTS for differential inhibitors of proliferation of Plasmodium falciparum line Dd2 (AID 1882); details: Potency: Plasmodium falciparum Dd2 proliferation inhibition; series mostly up to 28.7 µM; further: nearly all actives have a fitted effect of over 65% in size; further: potency means the concentration at half of the fitted maximal effect
# Procedure, shortened: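 Dd2-infected erythrocytes (0.3% parasitemia, 2.5% hematocrit final) incubated with compound 72 h at 37 C, 5% CO2; lysed with saponin/Triton buffer containing SYBR Green I, incubated overnight in the dark, then read by fluorescence (485/535 nm). Normalized to 0.29 uM artemisinin and DMSO.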
# [7] = biological target: Ferritin light chain (Equus caballus) (UniProt P02791); experiment: qHTS Validation Assay for Identification of Novel General Anesthetics (AID 2323); details: horse apoferritin, anesthetic-site fluorescent probe displacement; series mostly up to 76.9 µM
# Procedure, shortened: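 Normalized fluorescence response, scaled between free 1-AMA and 1-AMA/apoferritin complex, fitted to a four-parameter Hill equation for concentration-effect values. Binding mix: 10 uM horse-spleen apoferritin, 50% saturated 1-AMA in PBS; read 380/535 nm after 10 min.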
# [8] = biological target: ATP-dependent DNA helicase Q1 (Homo sapiens) (UniProt P46063); experiment: qHTS Validation Assay for Inhibitors of RecQ-Like Dna Helicase 1 (RECQ1) (AID 2353); details: recombinant RECQ1 helicase DNA unwinding assay; series mostly up to 25.6 µM
# Procedure, shortened: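 50 nM RECQ1T1 preincubated 15 min with compound in Tris pH 8.0 buffer with MgCl2, DTT, Tween-20 and 2.5 ug/ml poly(dI-dC); started with 200 nM TAMRA/BHQ-2 forked duplex and 2 mM ATP. Unwinding read as fluorescence (525/598 nm), two reads 2 h apart.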
# [9] = biological target: RecQ-like DNA helicase BLM (Homo sapiens) (UniProt P54132); experiment: qHTS Validation Assay for Inhibitors of Bloom's syndrome helicase (BLM) (AID 2364); details: BLM helicase DNA unwinding, fluorescence, in vitro; series mostly up to 57.1 µM
# Procedure, shortened: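 Forked 20-bp duplex substrate (200 nM, TAMRA/BHQ-2) plus 2 mM ATP added after 15 min compound preincubation with 50 nM enzyme, pH 8.0, poly(dI-dC) 2.5 ug/ml. Strand separation followed by fluorescence (525/598 nm) over 2 h, normalized to enzyme-free and DMSO controls.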
# [10] = Validation screen for small molecules that induce DNA re-replication in MCF 10A normal breast cells (AID 463097); details: MCF 10A cells, DNA re-replication phenotype imaging; series mostly up to 46.1 µM; further: nearly all actives have a fitted effect of over 60% in size
# Procedure, shortened: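 Following 48 hr compound incubation (37 C, 5% CO2), MCF 10A cells receive Hoechst for 40 min at 37 C. Nuclei are then scanned (excitation 405 nm, emission 500-530 nm) for total fluorescence intensity.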
# [11] = Quantitative high throughput screen for delayed death inhibitors of the malarial parasite plastid, 96 hour incubation (AID 488745); details: Plasmodium falciparum growth; series mostly up to 28.7 µM; further: nearly all actives have a fitted effect of over 70% in size; further: potency means the concentration at half of the fitted maximal effect;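 on activity change, negative = inhibition: luciferase-expressing P. falciparum in erythrocytes at 2% hematocrit and 0.1% parasitemia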
# Procedure, shortened: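 Infected erythrocytes were added to compound in Albumax-supplemented RPMI 1640 at 0.1% parasitemia and 2% hematocrit (final), incubated 96 h at 37 C under 5% CO2, then luciferase reagent was added and luminescence measured.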
# [12] = Quantitative high throughput screen for delayed death inhibitors of the malarial parasite plastid, 48 hour incubation (AID 488752); details: Plasmodium falciparum growth; series mostly up to 28.7 µM; further: nearly all actives have a fitted effect of over 65% in size; further: potency means the concentration at half of the fitted maximal effect
# Procedure, shortened: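 Readout is firefly luciferase luminescence from a reporter integrated into the parasite genome, with lower signal taken as inhibited growth. Infected red cells (0.1% parasitemia, 2% hematocrit final) are cultured with compound for one 48 h cycle at 37 C.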
# [13] = Validation screen for small molecules that induce DNA re-replication in SW480 colon adenocarcinoma cells (AID 504364); details: DNA re-replication phenotype (high-content imaging); series mostly up to 46.1 µM
# Procedure, shortened: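 250 cells/well; compound pinned in; 48 hr, 37 C, 5% CO2; Hoechst added, 40 min; nuclear fluorescence imaged, 405 ex / 500-530 em; re-replication scored as increase in high-intensity nuclei.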
# [14] = qHTS for differential inhibitors of proliferation of Plasmodium falciparum line 7G8 (AID 1815); details: Plasmodium falciparum 7G8 proliferation inhibition; series mostly up to 28.7 µM;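 further: parasite growth measured after three days of incubation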
# [15] = qHTS for differential inhibitors of proliferation of Plasmodium falciparum line 3D7 (AID 1876);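 further: parasite growth measured after three days of culture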; details: P. falciparum 3D7 proliferation inhibition; series mostly up to 28.7 µM
# [16] = qHTS for differential inhibitors of proliferation of Plasmodium falciparum line D10 (AID 1877); details: series mostly up to 28.7 µM;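 further: parasites grown with compound for 72 h before DNA staining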
# [17] = qHTS for differential inhibitors of proliferation of Plasmodium falciparum line W2 (AID 1883); details: Potency: Plasmodium falciparum W2 proliferation inhibition; series mostly up to 28.7 µM;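 further: parasites grown with compound for 72 h before lysis and staining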
# [18] = qHTS for differential inhibitors of proliferation of Plasmodium falciparum line HB3 (AID 1886); details: Potency: Plasmodium falciparum HB3 proliferation inhibition; series mostly up to 28.7 µM;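 further: parasites grown with compound for 72 h before SYBR Green readout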
# [19] = biological target: M-phase phosphoprotein 8 (Homo sapiens) (UniProt Q99549); experiment: qHTS Validation Assay for Inhibitors for MPP8 Chromodomain Interactions with Methylated Histone Tails (AID 488949); details: AlphaScreen MPP8 binding to H3K9me3 peptide; series mostly up to 114 µM;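 further: 50 nM MPP8 with 50 nM peptide preformed then compounds added for 30 min; AlphaScreen signal from MPP8 chromodomain bound to biotinylated H3K9me3 peptide; top concentration of the series differs between compounds; nearly all actives have a fitted effect of over 55% in size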
# Procedure, shortened: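 Chemiluminescent proximity assay: histidine-tag capture via nickel acceptor beads, biotin peptide via streptavidin donor beads. Protein and peptide each at 50 nM, pH 7.4, with 30 min incubations at room temperature for complex formation, compound exposure and bead binding.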
# [20] = biological target: Transient receptor potential cation channel subfamily V member 1 (Homo sapiens) (UniProt Q8NER1); experiment: HTS Assay for Compounds that Act as Enhancers of the Vanilloid Receptor 1 (AID 488979); details: TRPV1-expressing cells, enhancer of channel activity, stimulated with capsaicin at EC20; series mostly up to 41.7 µM
# Procedure, shortened: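 Calcium influx kinetics via Fluo-8 (480/520 nm) in TRPV1-expressing cells, 2000/well cultured overnight at 35.5C. Compound-alone read 3 min (agonist phase), followed by EC20 capsaicin challenge for 2 min (enhancer phase).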
# [21] = biological target: Thyrotropin receptor (Homo sapiens) (UniProt P16473); experiment: qHTS Assay for Antagonists of the Thyroid Stimulating Hormone Receptor (AID 488980); details: TSHR-expressing cells, cAMP antagonist read-out; series mostly up to 57.5 µM
# Procedure, shortened: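 Inhibition of TSH-stimulated cAMP accumulation was quantified by homogeneous time-resolved FRET in TSHR-transfected HEK293 cells. Agonist: TSH, 4 nM final (EC80).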
# [22] = biological target: Thyrotropin-releasing hormone receptor (Homo sapiens) (UniProt P34981); experiment: qHTS for Small Molecule Agonists and Allosteric Enhancers of Human TRH Receptor: Validation Screen for Agonists (AID 493127;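 active means calcium activation more than 3 SD above the typical response in the agonist read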;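 further: intracellular calcium rise by fluo-8 fluorescence before TRH EC20 addition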); details: TRH receptor agonist cell assay; at 2 µM; stronger effect = higher value
# Procedure, shortened: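 Cells 2000/well, 10% FCS, 18 h 33.5C/5% CO2 → fluo-8 Ca dye, RT 30 min–1.5 h → FDSS baseline 10 × 1 s → compound added → 230 cycles (1 s/cycle) agonist mode. TRH controls.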
# [23] = biological target: Galactokinase (Homo sapiens) (UniProt P51570); experiment: qHTS Validation Assay for Inhibitors of Human Galactokinase (GALK) (AID 493189); details: purified human GALK enzyme activity, qHTS 7-point titration; series mostly up to 57.5 µM
# Procedure, shortened: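 Enzyme activity is inferred from ATP consumption: human GALK phosphorylates galactose (100 uM) using 35 uM ATP for 1 h at room temperature, and luciferase-based Kinase-Glo Plus reports unconsumed ATP.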
# [24] = biological target: Voltage-gated inwardly rectifying potassium channel KCNH2 (Homo sapiens) (UniProt Q12809); experiment: qHTS Assay for Small Molecule Inhibitors of the Human hERG Channel Activity (AID 588834); details: U2OS BacMam hERG, FluxOR thallium flux fluorescence; series mostly up to 92.2 µM;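 further: top concentration of the series differs between compounds; lower thallium flux fluorescence means stronger hERG block; nearly all actives have a fitted effect of over 50% in size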
# Procedure, shortened: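 Blockade is seen as reduced FluxOR thallium-flux fluorescence in U2OS cells expressing hERG from a BacMam construct, in Opti-MEM with 2% FCS. Concentration-response data fitted to the Hill equation for AC50.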
# Chain of Nicotinamide N-methyltransferase (Homo sapiens) (P40261 whole entry, looked up): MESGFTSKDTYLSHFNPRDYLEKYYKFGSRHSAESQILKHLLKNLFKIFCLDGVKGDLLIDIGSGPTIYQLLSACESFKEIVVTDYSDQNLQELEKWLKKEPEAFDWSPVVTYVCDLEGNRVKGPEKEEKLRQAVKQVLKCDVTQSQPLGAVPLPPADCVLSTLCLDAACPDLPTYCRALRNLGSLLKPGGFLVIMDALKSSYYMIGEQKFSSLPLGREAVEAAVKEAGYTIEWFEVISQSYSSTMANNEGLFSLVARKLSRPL
# Chain of Phenylethanolamine N-methyltransferase (Homo sapiens) (P11086 whole entry, looked up): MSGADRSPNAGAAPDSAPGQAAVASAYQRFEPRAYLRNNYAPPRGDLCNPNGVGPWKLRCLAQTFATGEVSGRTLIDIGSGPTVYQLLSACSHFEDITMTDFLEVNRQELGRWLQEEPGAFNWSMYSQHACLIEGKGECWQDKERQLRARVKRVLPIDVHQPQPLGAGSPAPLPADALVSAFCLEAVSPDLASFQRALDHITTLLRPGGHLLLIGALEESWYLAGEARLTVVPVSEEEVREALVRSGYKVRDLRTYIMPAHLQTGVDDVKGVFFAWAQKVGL
# Chain of Catechol O-methyltransferase (Homo sapiens) (P21964 whole entry, looked up): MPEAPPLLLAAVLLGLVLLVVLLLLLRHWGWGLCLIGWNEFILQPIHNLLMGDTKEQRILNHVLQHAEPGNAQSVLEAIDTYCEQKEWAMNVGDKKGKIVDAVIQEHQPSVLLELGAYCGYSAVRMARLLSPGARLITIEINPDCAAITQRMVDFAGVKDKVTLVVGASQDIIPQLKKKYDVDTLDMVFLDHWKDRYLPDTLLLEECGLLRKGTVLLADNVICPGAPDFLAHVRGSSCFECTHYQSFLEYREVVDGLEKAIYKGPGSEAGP
# Chain of Ferritin light chain (Equus caballus) (P02791 2-175 limits assumed): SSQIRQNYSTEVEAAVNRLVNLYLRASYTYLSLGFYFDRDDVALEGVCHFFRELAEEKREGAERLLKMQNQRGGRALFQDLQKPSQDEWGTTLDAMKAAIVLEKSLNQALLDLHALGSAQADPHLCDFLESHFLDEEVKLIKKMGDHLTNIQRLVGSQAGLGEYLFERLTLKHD
# Chain of ATP-dependent DNA helicase Q1 (Homo sapiens) (P46063 whole entry, looked up): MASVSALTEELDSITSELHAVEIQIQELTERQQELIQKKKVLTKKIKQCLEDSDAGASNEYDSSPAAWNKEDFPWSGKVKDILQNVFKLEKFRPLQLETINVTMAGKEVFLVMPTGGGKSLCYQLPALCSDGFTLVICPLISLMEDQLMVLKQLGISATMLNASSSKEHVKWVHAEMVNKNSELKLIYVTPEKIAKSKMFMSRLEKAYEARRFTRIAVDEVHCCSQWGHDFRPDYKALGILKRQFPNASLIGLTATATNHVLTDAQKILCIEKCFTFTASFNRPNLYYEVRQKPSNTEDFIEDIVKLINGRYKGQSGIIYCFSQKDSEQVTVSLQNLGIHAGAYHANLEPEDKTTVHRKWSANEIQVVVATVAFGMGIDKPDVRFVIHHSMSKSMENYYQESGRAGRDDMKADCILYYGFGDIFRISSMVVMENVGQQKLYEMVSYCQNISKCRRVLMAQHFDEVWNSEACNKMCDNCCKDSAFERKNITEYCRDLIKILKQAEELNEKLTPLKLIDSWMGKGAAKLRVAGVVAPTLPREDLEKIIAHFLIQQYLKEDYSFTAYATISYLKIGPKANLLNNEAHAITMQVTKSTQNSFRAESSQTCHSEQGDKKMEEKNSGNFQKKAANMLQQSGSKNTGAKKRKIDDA
# Chain of M-phase phosphoprotein 8 (Homo sapiens) (Q99549 whole entry, looked up): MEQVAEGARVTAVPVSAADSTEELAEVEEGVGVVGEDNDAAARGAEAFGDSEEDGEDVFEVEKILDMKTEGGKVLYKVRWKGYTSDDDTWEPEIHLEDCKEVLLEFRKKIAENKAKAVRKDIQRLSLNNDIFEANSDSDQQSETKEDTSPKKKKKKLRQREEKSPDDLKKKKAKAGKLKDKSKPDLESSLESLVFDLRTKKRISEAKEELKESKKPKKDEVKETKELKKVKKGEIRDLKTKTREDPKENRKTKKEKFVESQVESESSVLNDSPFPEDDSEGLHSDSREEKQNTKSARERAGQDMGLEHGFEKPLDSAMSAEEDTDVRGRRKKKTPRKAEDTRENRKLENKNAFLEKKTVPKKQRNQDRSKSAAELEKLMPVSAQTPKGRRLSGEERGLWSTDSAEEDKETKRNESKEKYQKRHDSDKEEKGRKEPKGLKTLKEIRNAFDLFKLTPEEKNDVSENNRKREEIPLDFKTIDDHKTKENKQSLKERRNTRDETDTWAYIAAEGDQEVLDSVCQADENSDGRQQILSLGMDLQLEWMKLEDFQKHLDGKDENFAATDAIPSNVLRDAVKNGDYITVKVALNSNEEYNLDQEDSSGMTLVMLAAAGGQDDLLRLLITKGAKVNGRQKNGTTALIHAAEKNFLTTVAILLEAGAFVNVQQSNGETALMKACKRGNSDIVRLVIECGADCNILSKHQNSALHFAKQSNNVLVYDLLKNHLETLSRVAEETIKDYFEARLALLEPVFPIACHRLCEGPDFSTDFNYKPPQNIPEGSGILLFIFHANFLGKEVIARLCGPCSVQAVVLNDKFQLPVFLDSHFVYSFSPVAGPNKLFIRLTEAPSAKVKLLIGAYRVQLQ
# Chain of Galactokinase (Homo sapiens) (P51570 whole entry, looked up): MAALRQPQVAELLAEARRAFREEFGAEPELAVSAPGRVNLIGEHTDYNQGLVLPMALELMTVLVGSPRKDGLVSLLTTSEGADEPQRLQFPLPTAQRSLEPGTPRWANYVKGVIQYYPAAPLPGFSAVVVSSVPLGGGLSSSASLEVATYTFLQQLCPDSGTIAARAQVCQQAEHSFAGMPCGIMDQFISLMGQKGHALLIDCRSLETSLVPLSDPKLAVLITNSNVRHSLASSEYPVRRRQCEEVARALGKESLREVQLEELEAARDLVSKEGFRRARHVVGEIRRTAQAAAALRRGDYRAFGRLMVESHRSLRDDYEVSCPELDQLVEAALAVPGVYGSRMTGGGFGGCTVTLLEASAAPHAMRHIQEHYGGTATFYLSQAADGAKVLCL
# Chain of RecQ-like DNA helicase BLM (Homo sapiens) (P54132 whole entry, looked up): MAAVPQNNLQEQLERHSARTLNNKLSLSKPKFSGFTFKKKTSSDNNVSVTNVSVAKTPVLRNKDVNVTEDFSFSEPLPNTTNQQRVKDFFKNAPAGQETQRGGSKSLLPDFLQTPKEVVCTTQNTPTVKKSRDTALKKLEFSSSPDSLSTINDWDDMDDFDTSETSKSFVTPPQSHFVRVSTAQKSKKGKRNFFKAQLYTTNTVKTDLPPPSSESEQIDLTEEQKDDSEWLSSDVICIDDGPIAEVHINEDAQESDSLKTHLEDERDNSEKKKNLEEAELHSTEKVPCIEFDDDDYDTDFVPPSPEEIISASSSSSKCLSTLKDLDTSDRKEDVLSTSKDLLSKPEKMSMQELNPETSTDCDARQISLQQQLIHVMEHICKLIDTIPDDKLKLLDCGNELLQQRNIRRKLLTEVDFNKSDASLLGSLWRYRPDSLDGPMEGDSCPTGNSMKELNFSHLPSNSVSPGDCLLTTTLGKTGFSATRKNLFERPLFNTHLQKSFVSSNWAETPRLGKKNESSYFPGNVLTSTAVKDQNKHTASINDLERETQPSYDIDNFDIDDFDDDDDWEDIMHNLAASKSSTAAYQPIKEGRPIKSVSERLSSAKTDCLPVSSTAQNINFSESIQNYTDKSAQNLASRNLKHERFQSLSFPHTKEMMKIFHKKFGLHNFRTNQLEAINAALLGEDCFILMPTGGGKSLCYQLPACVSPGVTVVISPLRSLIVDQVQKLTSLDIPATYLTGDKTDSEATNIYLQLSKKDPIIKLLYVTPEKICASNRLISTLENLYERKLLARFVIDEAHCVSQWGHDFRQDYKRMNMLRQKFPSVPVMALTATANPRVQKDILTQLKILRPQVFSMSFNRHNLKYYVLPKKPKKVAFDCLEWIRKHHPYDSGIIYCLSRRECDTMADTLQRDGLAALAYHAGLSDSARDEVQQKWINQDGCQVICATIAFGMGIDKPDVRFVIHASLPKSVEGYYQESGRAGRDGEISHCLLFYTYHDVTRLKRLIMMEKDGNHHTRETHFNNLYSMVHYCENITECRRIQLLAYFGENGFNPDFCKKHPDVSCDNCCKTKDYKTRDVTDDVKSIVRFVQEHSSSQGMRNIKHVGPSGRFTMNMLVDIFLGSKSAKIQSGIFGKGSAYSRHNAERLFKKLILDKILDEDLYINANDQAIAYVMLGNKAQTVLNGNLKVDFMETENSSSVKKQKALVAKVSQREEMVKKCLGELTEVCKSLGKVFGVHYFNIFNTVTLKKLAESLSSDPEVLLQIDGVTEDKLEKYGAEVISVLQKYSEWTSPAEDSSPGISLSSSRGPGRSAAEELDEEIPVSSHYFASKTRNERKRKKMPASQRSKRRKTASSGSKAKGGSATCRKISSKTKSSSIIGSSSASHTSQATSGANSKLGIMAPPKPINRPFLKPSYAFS
# Chain of Thyrotropin-releasing hormone receptor (Homo sapiens) (P34981 whole entry, looked up): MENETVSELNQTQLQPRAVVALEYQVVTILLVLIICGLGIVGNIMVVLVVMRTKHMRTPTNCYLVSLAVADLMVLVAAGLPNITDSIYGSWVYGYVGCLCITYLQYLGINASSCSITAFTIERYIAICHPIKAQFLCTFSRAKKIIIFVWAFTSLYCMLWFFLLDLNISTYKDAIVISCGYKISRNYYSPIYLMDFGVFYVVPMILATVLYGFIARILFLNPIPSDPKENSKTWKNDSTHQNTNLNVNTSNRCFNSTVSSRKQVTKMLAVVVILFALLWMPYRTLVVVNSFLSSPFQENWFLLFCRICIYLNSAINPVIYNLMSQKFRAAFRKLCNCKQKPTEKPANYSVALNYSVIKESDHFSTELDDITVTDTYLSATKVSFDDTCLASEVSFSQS
smiles,measurement,setting,value
CC1(C(=O)NC2CCCCCC2)Cn2c(c(-n3cccc3)c3ccccc32)C(=O)N1CC1CCCO1 (centres undefined),activity,[1],4.7%
same,"activity change, negative = inhibition",[2],0.126%
same,activity,[3],-46.9%
same,activity,[4],0%
Cc1nc(NC(=O)C2CC(=O)N(c3n[nH]c4cc(Br)ccc34)C2)sc1C (centres undefined),activity,[1],11.1%
same,"activity change, negative = inhibition",[2],3.17%
same,activity,[3],-94.1%
same,activity,[4],7.69%
CC(C)Cn1c(=O)c2ccccc2n2c(CCC(=O)N3CCN(c4ccccc4F)CC3)nnc12,activity,[1],2.07%
same,"activity change, negative = inhibition",[2],0%
same,activity,[3],-58.2%
same,activity,[4],-8.56%
C=C[C@@H]1CN2CC[C@@H]1C[C@@H]2[C@H](O)c1ccnc2ccc(OC)cc12,outcome,[5],inactive
same,Potency,[6],126 nM (active)
same,outcome,[7],inactive
same,outcome,[8],inactive
same,Potency,[9],inactive
same,Potency,[10],inactive
same,Potency,[11],16.5 nM (active)
same,Potency,[12],26.2 nM (active)
same,Potency,[13],inactive
Nc1nc(Cl)nc2c1ncn2[C@@H]1O[C@H](COP(=O)(O)OP(=O)(O)OP(=O)(O)O)[C@H](O)[C@H]1O,outcome,[5],inactive
same,Potency,[14],inactive
same,Potency,[15],inactive
same,Potency,[16],inactive
same,Potency,[6],inactive
same,Potency,[17],inactive
same,Potency,[18],inactive
same,outcome,[7],inactive
same,outcome,[8],inactive
same,Potency,[11],inactive
same,Potency,[12],inactive
same,Potency,[19],inactive
same,outcome,[20],inactive
same,outcome,[21],inactive
same,activation,[22],6.94% (inactive)
same,outcome,[23],inactive
same,Potency,[13],inactive
same,Potency,[24],inactive
